# Measured values taken from the supplement of paper PMC3334620.
# Whole data set: some 33,000 sequences, median “E-score (-0.5 to 0.5)” near -0.0034, cut for the highest 2% near 0.25. The sample holds the highest values, similar sequences and a random draw of the others, so the mix is not that of the screen.
# Target: T1, Yap3 (UniProt P38749)
# T1 sequence: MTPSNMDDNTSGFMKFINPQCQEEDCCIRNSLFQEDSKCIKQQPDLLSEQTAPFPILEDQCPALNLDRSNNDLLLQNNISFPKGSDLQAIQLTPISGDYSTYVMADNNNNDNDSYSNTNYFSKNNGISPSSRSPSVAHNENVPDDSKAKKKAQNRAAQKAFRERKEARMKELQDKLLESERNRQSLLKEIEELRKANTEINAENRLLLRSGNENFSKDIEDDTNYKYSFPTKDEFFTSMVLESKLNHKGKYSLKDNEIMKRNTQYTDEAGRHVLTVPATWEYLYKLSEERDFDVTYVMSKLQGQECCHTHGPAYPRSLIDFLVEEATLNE
# Test: PBM E-score (8-mer binding enrichment) (E-score (-0.5 to 0.5)); higher = stronger / more preferred TF binding
# Conditions: protein concentration: 100 nM; construct: GST-full length
# Procedure: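 Universal 'all 10-mer' protein binding microarrays (Agilent AMADID 015681) probed with GST-tagged S. cerevisiae TFs (full-length or DBD) made by in vitro transcription/translation (PURExpress), about 100-200 nM. Bound TF was detected with fluorescent anti-GST. Each ungapped 8-mer (which stands for itself and its reverse complement) is scored by the PBM enrichment score (E-score), a modified Wilcoxon-Mann-Whitney statistic from -0.5 to +0.5, computed with the Universal PBM Analysis Suite. Scale: above 0.35 generally sequence-specific binding.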
row,Sequence,PBM E-score
1,CCGAGAGG,-0.18
2,ACCTCTGG,-0.158
3,ATTAACAG,0.0676
4,ATAATAGA,0.184
5,AACTATAG,0.0554
6,CAGTAGCA,-0.0517
7,GTTAAATA,0.178
8,TGTATTAA,0.126
9,ACAAAACG,0.173
10,AATCGCTA,-0.00025
11,TAACCCGA,-0.0757
12,CTTAACAC,0.114
13,AATGAGCA,-0.00708
14,TAAGTATA,0.275
15,AATAGCCG,0.0258
16,CTATATAA,0.121
17,ACATTCTG,-0.0885
18,ATAAGAAT,0.207
19,AAATTATC,0.251
20,CTACGTTA,0.0868
21,AACGAACG,-0.00775
22,CTGACGTA,0.0592

row,Sequence,PBM E-score
1,TTTATAAA,0.277
2,ACAATTAT,0.248
3,GCACTATA,0.0864
4,GTATATAC,0.0969
5,TAGGGCAA,-0.0175
6,ACTACACG,0.0255
7,AATCCGGA,0.256
8,GATGGAGC,-0.108
9,ATTTTATC,0.235
10,ACATGATA,0.263
11,AATTATGG,0.238
12,CTAGTCAA,-0.0259
13,ATTGTTTA,0.0804
14,AGTACGAA,0.245
15,TAATATGA,0.297
16,ATGAATGC,0.0737
17,ATACATAT,0.286
18,AGTATATA,0.364
19,CTCGCGAC,0.068
20,GTTAGTCA,0.33
21,AGTATATG,0.157
22,GATAATTA,0.251

row,Sequence,PBM E-score
1,TAGTGGGA,-0.0516
2,AAGGGTGA,-0.0745
3,AGTTGATC,0.0597
4,CAAATTAG,0.122
5,AACCATAT,0.266
6,GCGATTAA,0.216
7,ATATGGAG,0.264
8,AATGTAAT,0.253
9,ACGTAAAG,0.184
10,ATTGGGCA,-0.0331
11,AAATAATC,0.0637
12,ATAGATTG,0.119
13,ATGCCGTC,-0.0725
14,GCGCCCAC,-0.0948
15,ATTTTACG,0.309
16,CGAGAGTA,0.0233
17,GAAAACAA,0.199
18,AATACACA,0.131
19,ACTTGCTA,-0.0697
20,ATGGCCGA,0.0282
21,TACCCAAA,0.0436
22,ATTAGGTC,0.286

row,Sequence,PBM E-score
1,ATGGCAAT,0.0617
2,CTCTATAA,0.0647
3,TAGCAACA,0.114
4,CTTCGTTC,0.0138
5,ATTAACTC,0.193
6,AAAATGAC,0.13
7,ATAGAGAT,0.166
8,AAGTTATG,0.256
9,ACGTAAAA,0.198
10,AATTAATG,0.29
11,TGAAAGAA,0.297
12,GACCAGAA,-0.00826
13,GAAATCCA,0.0886
14,ATTACGCG,0.311
15,GAACTAAA,0.0567
16,CTCCTTCC,-0.171
17,ATATGATA,0.264
18,AAATGTGC,0.197
19,AATAGTAA,0.258
20,AGACATAT,0.185
21,GAAATGAA,0.289
22,ATATTAGA,0.175

row,Sequence,PBM E-score
1,TATCTGCA,0.0463
2,ATACAGGG,0.14
3,CAAGGATG,-0.0177
4,ATCCCTGA,-0.0313
5,CACGCGAA,-0.0244
6,CAAGTACA,-0.0722
7,TCCTAAAA,-0.115
8,AGAACGAA,0.233
9,CCGTAATA,0.201
10,AGATGGAA,-0.0109
11,ATGAATTG,0.208
12,ACGTGAAA,0.211
13,AAGCGGAC,-0.025
14,CTTCATTA,0.242
15,GGATAATA,0.0461
16,ATAATCTA,0.229
17,ATGTAATA,0.371
18,ATGTAGTA,0.237
19,GATGAGTA,0.181
20,ACAAAAAT,0.298
21,ATAAAATC,0.207
22,AACAACAA,0.259
